# ZTA DNA inh – ZTA (EBV) inhibition in EBNA-1 counter-screen; P03206; ZTA-DNA binding, fluorescence polarization; inhibition, % at 11 µM; hit rate 0.15% among 320,000; AID 2234; in the data active means inhibition above about 33%
# E coli Lon inh – inhibitors of E. coli Lon protease, primary screen, biochemical, fluorescence polarization | hit rate 0.42% among 360,000 | inhibition, % at 7.94 µM | P0A9M0 | purified E. coli Lon protease; in the data active means inhibition above about 13%, passing the limit was not always enough;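 further: 0% = enzyme with probe and DMSO and 100% = no enzyme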
# C-LANA FP – inhibitors of KSHV C-LANA binding to DNA, primary screen, biochemical, fluorescence polarization, FAM-LBS DNA, MBP-C-LANA, single point; Kaposi's sarcoma herpesvirus LANA C-terminal domain (residues 932-1162) DNA binding; inhibition, % at 9 µM; hit rate 0.078% among 340,000; AID 504423, 2011;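 active means highest replicate inhibition at or above 60% at 9 µM, even if other replicates fall short; inactive means all replicates below 60% inhibition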;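 further: 0% = neutral control wells and 100% = 4 µM acridine orange control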
# Keap1-Nrf2 PPI – Keap1-Nrf2 protein-protein interaction inhibitors, primary screen, biochemical, fluorescence polarization, single point; Keap1 Kelch-Nrf2 peptide fluorescence polarization, 1536-well; AID 504523, 2011; inhibition, % at 9.4 µM; hit rate 0.15% among 340,000; in the data active means inhibition above about 12%;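 further: human Keap1 Kelch domain with fluorescein labeled Nrf2 9mer peptide probe; 0% = neutral control wells and 100% = peptide positive control; higher means more block of Keap1 binding to Nrf2 peptide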
# EBNA-1 inh – EBNA-1 DNA-binding inhibitors, primary screen, biochemical, fluorescence polarization. inhibition, % at 14.8 µM. hit rate 0.34% among 300,000; in the data active means inhibition above about 28%
# eLon confirm – E. coli Lon protease inhibitor retest, confirmation, biochemical, fluorescence polarization; purified E. coli Lon; shares compounds with E coli Lon inh; inhibition, % at 7.94 µM; hit rate 31% among 1,400; in the data active means inhibition above about 16%;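 further: 0% = enzyme with probe and DMSO and 100% = no enzyme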
# An asterisk follows results filed as active; x = no result shown; + = active, no number. Most compounds without a hit are left out; they make up all but 0.85% or so of the library.
SMILES,ZTA DNA inh,E coli Lon inh,C-LANA FP,Keap1-Nrf2 PPI,EBNA-1 inh,eLon confirm
Oc1cc(Cl)c(Cl)c(Cl)c1Cl,x,48.9*,-0.6,1.4,x,-12.4
Cc1c(NS(=O)(=O)c2ccccc2)ccc([N+](=O)[O-])c1Cl,x,-1.7,-0.1,0.6,x,x
O=[N+]([O-])c1ccc(N2CCCCCC2)c2nonc12,-7.7,61.4*,49.4,-42.2,-9.9,20.7*
O=[N+]([O-])c1ccc(N2CCCCC2)c2ncccc12,11.6,-1.6,0.4,-1.5,2.9,x
Nc1ccc2ccc3cccc[n+]3c2c1,-13.6,+,152.5*,138.0*,1.9,+
Cc1cc2c(C(F)(F)F)cc(=O)oc2c2c1NCCC2,3.4,65.2*,1.9,8.3,-11.6,62.4*
CCOc1cccc(=NC2CCCCC2)c2c(C)n(C)c(C)c12,11.5,89.8*,x,x,4.0,0.1
CN1C(=O)C(c2ccccc2)C(=O)N(C)C1=O,-8.7,-11.5,x,x,-2.0,x
CCOC(=O)C(c1c(O)c2ccccc2oc1=O)c1c(O)c2ccccc2oc1=O,x,-6.9,x,x,x,x
CNC(=O)Oc1cccc(-c2cn3cc(OC(=O)NC)ccc3n2)c1,-7.5,34.8*,2.8,5.1,9.2,3.6
CN1CCc2cc3c(c4c2C1Cc1ccccc1-4)OCO3 (stereo not given),-11.4,148.2*,4.5,-1.6,-0.1,98.7*
O=[N+]([O-])c1ccc(N2CCOCC2)c2c1no[n+]2[O-],x,28.9*,x,x,x,4.0
CNC(=O)Oc1ccc(-c2cn3cc(Cl)ccc3n2)cc1,14.9,12.9,-0.4,-6.9,8.1,x
C[n+]1c(-c2ccccc2)c2cc(N)ccc2c2ccc(N)cc21,-20.6,154.1*,20.9,7.3,7.9,76.0*
CCCCc1ncc(CN2CCCC(C(=O)c3ccc(SC)cc3)C2)[nH]1 (stereo not given),0.7,-3.2,-1.0,1.9,7.3,x
Cn1cc(C=C2C(=O)NC(=O)NC2=O)c2ccccc21,-6.6,117.2*,10.5,6.4,-12.3,+
CCC1CN1P(=O)(N1CCCC1)N1CC1CC (stereo not given),x,3.3,-2.2,-2.2,x,x
Oc1cc(Cl)c(Cl)c(Cl)c1,x,7.9,0.0,-7.1,x,x
O=[N+]([O-])c1ccc(N2CCOCC2)c2cccnc12,14.6,-2.4,-0.6,1.3,-7.5,x
COc1ccc(OCC(=O)N2CCCC(N3CCN(c4ccccc4C)CC3)C2)cc1 (stereo not given),-11.2,134.3*,-0.8,5.1,-3.2,-3.9
COc1cccc2c1C(=O)c1c(O)c3c(c(O)c1C2=O)CC(O)(C(C)=NO)CC3OC1CC(N)C(O)C(C)O1 (stereo not given),x,+,114.1*,5.2,x,+
CCC(=NC(C)c1ccccc1)c1c(O)[nH]c(=O)[nH]c1=O (stereo not given),-1.2,21.3*,0.2,-2.7,7.3,5.9
O=c1oc2ccccc2c(O)c1[C@H]1c2ccc(O)cc2Oc2c1c(=O)oc1ccccc21,13.7,18.3*,-0.4,-9.4,3.3,16.8*
CCN(CC)S(=O)(=O)c1ccc(C(=O)NC2CN3CCC2CC3)cc1 (stereo not given),-0.9,-1.8,0.5,0.2,-17.8,x
COc1ccc2[nH]c(C)c(CCNCc3cc(OC)c4c(c3)OCO4)c2c1,9.5,12.5,10.7,6.6,x,x
N#CC1c2ccccc2-n2nncc2CN1C(=O)CCc1ccccc1 (stereo not given),x,6.2,0.7,-5.7,x,x
CCOC(=O)[C@]12Cc3cc4ccccc4cc3[C@H]1N(Cc1ccccc1)C(=O)c1cc(OC)ccc12,x,7.9,x,x,x,x
CN1CCc2cc(O)cc3c2[C@H]1Cc1ccc(O)c(O)c1-3,-20.1,-6.1,-1.7,-0.2,0.9,x

# High-throughput results from PubChem BioAssay.
